# From PubChem
# TcdB GH inh: blocks C. difficile toxin B glycohydrolase activity | P18177 | TcdB glycohydrolase enzymatic assay, plate reader | inhibition, % at 9.99 µM | 0.24% of 350,000 active; in the data active = inhibition above about 10%
# Anthrax LF inh2: inhibitors of Bacillus anthracis lethal factor protease; P15917; multiplex microsphere protease cleavage assay, LF; inhibition, % at 10 µM; 0.12% of 360,000 active; AID 588501; also: plate controls were buffer without enzyme for full effect and enzyme alone for no effect
# BoNT A protease: blocks Botulinum neurotoxin A light chain protease; 0.17% of 360,000 active; multiplex microsphere protease substrate cleavage, flow cytometry; inhibition, % at 10 µM; AID 588499; also: plate controls were buffer without enzyme for full effect and enzyme alone for no effect
# Bead autofluor: flagged as autofluorescent in microsphere protease counterscreen; compound autofluorescence counterscreen, microsphere flow cytometry; hits give high values; fluorescence intensity (concentration not given with the values); 3.1% of 360,000 active; AID 624483; in the data active = fluorescence intensity above about 16000; inconclusive = no clear call, values can overlap the other calls
# BoNT F protease: inhibitors of Botulinum neurotoxin F light chain protease. Multiplex microsphere protease cleavage assay, flow cytometry. inhibition, % at 10 µM. 0.22% of 360,000 active; in the data active = inhibition above about 35%, passing the limit was not always enough; inconclusive = no clear call, values can overlap the other calls; also: plate controls were buffer without enzyme for full effect and enzyme alone for no effect
# Active calls of the source: *; ? = inconclusive; . = no result given. This excerpt belongs to a sample that is enriched for hits. Rule as the data show it, unless noted: active = inhibition above about 30%; inconclusive = no clear call, values can overlap the other calls; inactive = below that.
SMILES,TcdB GH inh,Anthrax LF inh2,BoNT A protease,Bead autofluor,BoNT F protease
CCNC(=O)Nc1ccc2c(c1)C(=O)N(C)[C@@H]1CC[C@@H](CC(=O)NCc3ccc(F)cc3)O[C@@H]1CO2,0,.,.,.,.
COc1cc(C=C2CN(C)C(=O)C2=O)ccc1O,21*,1,0,3745,0
Cc1cc(C)n(C(=O)c2ccc(C)c(S(=O)(=O)N3CCCCC3)c2)n1,.,0,-2,16992*,0
C[C@H]1CN([C@@H](C)CO)C(=O)c2cc(C3=CCCC3)cnc2O[C@H]1CN(C)Cc1ccc(F)cc1,-5,.,.,.,.
COc1cccc(NC(=O)N2CC3(C2)[C@H](c2ccccc2)[C@@H](CO)N3C(=O)C2CC2)c1,-1,.,.,.,.
CCCCCCOC(=O)C(C#N)c1nc2ccccc2nc1N1CCOCC1 (stereo unspecified),.,-5,2,19713*,1
COc1cccc(C(=O)Nc2c(C(N)=O)oc3ccccc23)c1,0,4,0,5839,-4
CC(C)CC#Cc1cnc2c(c1)C(=O)N([C@@H](C)CO)C[C@@H](C)[C@@H](CN(C)C(=O)c1ccc3c(c1)OCO3)O2,0,.,.,.,.
COc1ccc(Cc2c(O)nc[nH]c2=O)cc1,.,2,?,16832*,-5
CCCn1c(SCC(=O)N2CCc3ccccc3C2)nc2c1c(=O)n(C)c(=O)n2C,.,-1,-1,23593*,-1
CCOC(=O)c1ccc(N/C=C/C(=O)c2ccc(OC)c(OC)c2)cc1,.,2,4,19087*,7
COc1cc(-c2nc3cc(C)ccn3c2NC2CCCCC2)ccc1-c1ccc(C(C)=O)cc1,.,-3,-3,23646*,18
O=C(NCC[C@@H]1CC[C@@H](NS(=O)(=O)c2cccc(F)c2)[C@@H](CO)O1)Nc1cc(F)ccc1F,-9,.,.,.,.
CCOC(=O)c1cnn(-c2nc(-c3cccc(F)c3)cs2)c1C(F)(F)F,.,-3,2,19380*,-2
CCn1c(COc2ccc(C)cc2)nnc1SCC(=O)Nc1cc(OC)ccc1OC,.,-5,1,22615*,3
C[C@H]1CN([C@@H](C)CO)C(=O)c2cc(-c3ccc(C#N)cc3)cnc2O[C@H]1CN(C)C(=O)CN(C)C,-3,.,.,.,.
CN1CCN(S(=O)(=O)c2ccc(NC(=O)Cc3cccs3)cc2)CC1,1,1,8,19616*,10
O=C(C[C@@H]1CC[C@@H]2[C@H](COC[C@H](O)CN2C(=O)Nc2ccc(C(F)(F)F)cc2)O1)NCCc1ccncc1,-1,.,.,.,.
COc1cccc(NC(=O)N(C)C[C@H]2Oc3cc(-c4ccccc4F)ccc3S(=O)(=O)N([C@H](C)CO)C[C@H]2C)c1,1,.,.,.,.
Cn1c(SCc2nc3ccccc3[nH]2)nnc1-c1cccs1,3,-1,?,23403*,0
CCCNC(=O)c1noc2c1CCc1ccccc1-2,-2,-3,0,5949,-1
CCn1cc(C(=O)C(F)(F)F)c2ccccc21,.,0,1,22281*,2
Cc1ccc(NC(=O)C(C)NS(=O)(=O)c2ccc(F)cc2)cc1C (stereo unspecified),1,-2,0,2522,0
C[C@@H]1CN([C@H](C)CO)C(=O)c2cc(C3=CCCCC3)cnc2O[C@H]1CN(C)C(=O)c1cccnc1,0,.,.,.,.
Clc1ccc(C2=NN(c3ccccc3)C(c3ccco3)C2)cc1 (stereo unspecified),1,.,.,.,.
SMILES,TcdB GH inh,Anthrax LF inh2,BoNT A protease,Bead autofluor,BoNT F protease
C[C@H](CO)N1C[C@H](C)[C@H](CN(C)C(=O)Nc2ccc(F)cc2)Oc2ccc(NC(=O)Cc3ccccc3)cc2CC1=O,1,.,.,.,.
CCOC(=O)N1CCC(NC(=O)C2CCCN(c3nc4ccccc4o3)C2)CC1 (stereo unspecified),.,2,-3,25111*,-5
O=C1c2cnc3nc(SCc4cccc(Cl)c4)nn3c2CC2c3ccccc3CCN12 (stereo unspecified),.,0,0,21140*,-1
N#Cc1ccc(NC(=O)N2CCC(c3nc4c(nnn4Cc4cccc(Cl)c4)c(=O)[nH]3)CC2)cc1,.,-1,0,20736*,-4
CN(C)c1ccc(NC(=O)Nc2cccc(Cl)c2)cc1,.,-11,2,19659*,-20
COc1ccc(C(=O)NCc2cccnc2)cc1,.,1,-2,21373*,-3
CC(=NCCCn1ccnc1)c1c(O)n(C)c(=O)n(C)c1=O,.,-3,-1,19563*,-3
CCOc1ccccc1NC(=O)CSc1nnc(-c2ccccn2)n1Cc1ccco1,.,-7,0,5745,-12
C[C@@H]1CN([C@@H](C)CO)C(=O)c2cccc(NC(=O)C3CC3)c2O[C@H]1CN(C)Cc1ccc(Cl)c(Cl)c1,2,.,.,.,.
CCOC(=O)Cc1cc(=O)c2c(=O)n(-c3ccccc3)[nH]c2[nH]1,.,-2,2,22135*,2
Cc1ccc(C(=O)NCC(=O)OCC(=O)Nc2ccc(Cl)cc2C(F)(F)F)cc1C,0,0,5,2860,38*
O=C(Nc1ccc(O)cc1)c1cc(S(=O)(=O)N2CCCC2)ccc1Cl,.,0,6,20180*,10
CCCCn1c(SCC(=O)NCc2ccco2)nc2c(sc3ccccc32)c1=O,.,-1,?,22504*,-1
CC(C)C#Cc1cnc2c(c1)C(=O)N([C@H](C)CO)C[C@H](C)[C@H](CN(C)C(=O)Nc1ccccc1)O2,1,.,.,.,.
COC(=O)NNC(=O)c1ccccc1C,.,0,?,22876*,3
Cn1c(CCN2CCN(c3ccccc3)CC2)nc2cc(NC(=O)c3ccco3)ccc21,.,2,0,4514,9
CC1(C)CC(=O)C(C=Nc2ccc(Cl)cn2)=C(O)C1,.,0,0,4505,9
Cc1cc(C(=O)Nc2cccc3c2O[C@H](CN(C)C(=O)Nc2c(C)noc2C)[C@H](C)CN([C@@H](C)CO)C3=O)n(C)n1,0,.,.,.,.
CCOc1cc(-c2nc(-c3ccc(C)nc3OCC)no2)cc(OCC)c1OCC,.,-6,?,23089*,-1
COc1ccc(C2C(=O)N(C3CCCCC3)CC(=O)N2C2CCCC2)cc1 (stereo unspecified),.,-1,-1,10672,-5
COc1cc(CNn2nnnc2N)ccc1OCC(=O)NC(C)(C)C,.,-1,1,23140*,-1
CCOc1ccccc1-c1nc(-c2cc3ccc(C)cc3[nH]c2=O)no1,.,0,2,16326*,5
Cc1ccc(OCC2Cn3c(nc4c3c(=O)[nH]c(=O)n4C)O2)cc1 (stereo unspecified),.,-2,2,20012*,3
O=C1CC(N2CCN(c3cccc(C(F)(F)F)c3)CC2)C(=O)N1c1ccc(F)cc1 (stereo unspecified),.,-5,0,22486*,-2
CCOC(=O)c1oc2ccccc2c1NC(=O)c1ccc(S(=O)(=O)N(C)C)cc1,.,-7,6,20341*,8
Cc1ccc(CNC(=O)C2CC=CCC2C(=O)O)cc1 (stereo unspecified),0,-11,-2,3186,24
O=C(O)Cn1nnnc1SCC(=O)Nc1ccccc1F,1,2,0,4688,3
N/C(Cc1ccc(Cl)cc1)=N\OC(=O)c1ccccc1,0,-1,1,4345,42*
O=C(Nc1cccc(-c2nc3ncccc3o2)c1)c1sc2cc(Cl)ccc2c1Cl,0,0,?,22567*,2
O=c1c2ccccc2[nH]c(=S)n1CC1CCCO1 (stereo unspecified),.,0,-1,3806,-42
